Here are results for 40 compounds from PubChem BioAssay (EPA / NIEHS).

Where “and” joins values, the source holds several entries; their conditions need not be identical. Equal values may be shown once. Calls of active or inactive are those of the source. How the source made its calls: active means hit-call score of the fitted dose curve at least 0.9, where 1 is the maximum; inactive means score below 0.9.

Usually AC50 stands for the midpoint of the concentration-response curve, whichever way the signal moves.

Read-out in this assay: Plasminogen Activator Inhibitor-1 (PAI1), SERPINE1 (gene 5054)
Kind of assay: BSK_BF4T_PAI1: BioMAP Diversity Plus: BF4T Assay for Plasminogen Activator Inhibitor-1 (PAI1) Biomarker Activity (AID 2284273). The note with it: primary human bronchial epithelial cells with fibroblasts. The method, then:
BSK_BF4T is a cell-based, multiplexed-readout assay that uses bronchial epithelial cells and dermal fibroblasts, a human vascular primary cell, with measurements taken at 24 hours after chemical dosing in a microplate: 96-well plate.BSK_BF4T_PAI1 is an assay component measured in the BSK_BF4T assay. It measures PAI-1 antibody related to regulation of gene expression using ELISA technology.Data from the assay component BSK_BF4T_PAI1 was analyzed at the endpoint, BSK_BF4T_PAI1, in the positive analysis fitting direction relative to DMSO as the negative control and baseline of activity. Using a type of binding reporter, gain or loss-of-signal activity can be used to understand protein changes. To generalize the intended target to other relatable targets, this assay endpoint is annotated to the 'cytokine' intended target family, where the subfamily is 'plasmogen activator inhibitor'.
The levels of cell surface (or secreted, indicated by the prefix "s") biomarker endpoints were measured by ELISA. Overt cytotoxicity to cells in confluent adherent cultures (all systems other than the BT system) was assessed by measuring total protein levels using sulforhodamine B (SRB) staining in parallel cultures at the time of biomarker measurements, indicated as SRB endpoints. For proliferation assays for adherent cell types, individual cell types are cultured at sub-confluence and relative cell numbers quantified by SRB staining at time points optimized for each system (48 h: 3C and CASM3C systems; 72 h: BT and HDF3CGF systems; 96 h: SAg system). SRB was performed by staining cells with 0.1% SRB after fixation with 10% TCA and reading wells at 560 nm.Viability and proliferation of PBMC (T cells) was quantified by Alamar Blue reduction for the SAg and BT systems. For PBMC viability (referred to as PBMC Cytotoxicity within the assay endpoint names), cells were plated (75,000/well in a 96-well plate) and then chemical samples added for 1 h before addition of activators, SEB and TSST-1 (20 ng/mL final concentration each). Cells were incubated for 90 h. Then, Alamar Blue (20 uL/well) (Invitrogen, Cat DAL1100) was added for 6 h, and the plates were read with a fluorescence microplate reader at 546/580 nm (excitation/emission). For PBMC proliferation, cells were plated and activated as above but incubated for only 16 h prior to addition of Alamar Blue. Plates were read after 6 h.
As to `O=C(Cl)C(F)(F)C(F)(F)C(F)(F)C(F)(F)C(F)(F)C(F)(F)C(F)(F)F`, the outcome was inactive.

Consider `CCN(CCO)S(=O)(=O)C(F)(F)C(F)(F)C(F)(F)C(F)(F)C(F)(F)C(F)(F)C(F)(F)C(F)(F)F`, for which the result was inactive.

Regarding `NCC(F)(F)C(F)(F)C(F)(F)C(F)(F)C(F)(F)C(F)(F)F`, the outcome was inactive.

Regarding `NS(=O)(=O)C(F)(F)C(F)(F)C(F)(F)C(F)(F)C(F)(F)C(F)(F)F`, the outcome was inactive.

As for `C=C(C)C(=O)OCC(F)(F)C(F)(F)C(F)(F)C(F)F`, the outcome was inactive.

For the compound `O=S(=O)(O)CCC(F)(F)C(F)(F)C(F)(F)C(F)(F)C(F)(F)C(F)(F)C(F)(F)C(F)(F)F`, the outcome was inactive.

`CCOC(=O)CC(=O)C(F)(F)C(F)(F)F`: the result was inactive.

For `CNS(=O)(=O)C(F)(F)C(F)(F)C(F)(F)C(F)(F)C(F)(F)C(F)(F)C(F)(F)C(F)(F)F`, the outcome was inactive.

For the compound `NC(=O)C(F)(F)C(F)(F)C(F)(F)F`, the result was inactive.

Regarding `OCC(F)(F)C(F)(F)C(F)(F)C(F)(F)C(F)(F)C(F)(F)CO`, the result was inactive.

Take `NC(=O)C(F)(F)C(F)(F)C(F)(F)C(F)(F)C(N)=O`: the outcome was inactive.

As for `O=C(Cl)C(F)(F)C(F)(F)C(F)(F)C(F)(F)C(F)(F)C(F)(F)F`, the outcome was inactive.

Turning to `O=C(O)C(F)(F)C(F)(F)C(F)(F)OC(F)(C(F)(F)F)C(F)(F)F`, the result was inactive.

Take `NC(O)(C(F)(F)F)C(F)(F)F`: the result was inactive.

With `O=S(=O)(OCC(F)(F)F)C(F)(F)C(F)(F)C(F)(F)C(F)(F)F`, the result was inactive.

Take `OCCCCC(F)(F)C(F)(F)C(F)(F)C(F)(F)F`: the outcome was inactive.

For `CN(C(=O)C(F)(F)C(F)(F)C(F)(F)F)[Si](C)(C)C`, the result was inactive.

Turning to `OC(O)C(F)(F)C(F)(F)F`, the outcome was inactive.

For `C[Si](Cl)(Cl)CCC(F)(F)C(F)(F)C(F)(F)C(F)(F)C(F)(F)C(F)(F)F`, the outcome was inactive.

As to `O=C(O)CCC(F)(F)C(F)(F)C(F)(F)C(F)(F)C(F)(F)C(F)(F)C(F)(F)F`, the outcome was inactive.

For `NC(=O)C(F)(F)C(F)(F)C(F)(F)C(F)(F)C(F)(F)C(F)(F)C(F)(F)F`, the outcome was inactive.

With `COC(F)(C(F)F)C(F)(F)F` (stereo not given), the result was inactive.

For the compound `C=CC(=O)OCC(F)(F)C(F)(F)C(F)(F)COC(=O)C=C`, the concentration at half-maximal activity (AC50) is 20.7 µM (active) and 23.4 µM (active).

Turning to `OCCCC(F)(F)C(F)(F)C(F)(F)C(F)(F)C(F)(F)C(F)(F)C(F)(F)C(F)(F)F`, the AC50 was 20.7 µM (active) and 30 µM (active).

Turning to `FC(F)(F)C(F)(F)C(F)(F)CC1CO1` (stereo not given), the outcome was inactive.

Turning to `FC(F)(F)C(F)(F)C(F)(F)C(F)(F)C(F)(F)C(F)(F)C(F)(F)CCI`, the outcome was inactive.

`O=C(O)CCC(F)(F)C(F)(F)C(F)(F)F`: the result was inactive.

With `NCC(F)(F)C(F)(F)C(F)(F)C(F)(F)C(F)(F)C(F)(F)C(F)(F)C(F)(F)F`, the result was inactive.

As for `OCC(O)CC(F)(F)C(F)(F)C(F)(F)C(F)(F)F` (stereo not given), the result was inactive.

For the compound `OCC(O)CC(F)(F)C(F)(F)C(F)(F)C(F)(F)C(F)(F)C(F)(F)C(F)(F)C(F)(F)F` (stereo not given), the outcome was inactive.

In the case of `C=CC(=O)OCCC(F)(F)C(F)(F)C(F)(F)C(F)(F)F`, the result was inactive.

As to `O=C(O)C(F)(F)OC(F)(F)C(F)(F)OC(F)(F)C(F)(F)OC(F)(F)F`, the result was inactive.

Turning to `O=C(O)C(F)(F)C(F)(F)C(F)(F)OC(F)(F)F`, the result was inactive.

For the compound `O=S(=O)(Cl)C(F)(F)C(F)(F)C(F)(F)C(F)(F)C(F)(F)C(F)(F)C(F)(F)C(F)(F)F`, the AC50 is 44.9 µM (active) and 44.6 µM (active).

Turning to `O=C(O)C(F)(F)C(F)(F)C(F)(F)C(=O)O`, the result was inactive.

Regarding `O=S(=O)(O)CCC(F)(F)C(F)(F)C(F)(F)C(F)(F)F`, the outcome was inactive.

Consider `FC(F)(F)C(F)(F)C(F)(F)C(F)(F)C(F)(F)C(F)(F)CC[Si](Cl)(Cl)Cl`, for which the result was inactive.

As to `NC(=O)C(F)(F)C(F)(F)C(F)(F)C(F)F`, the result was inactive.

As to `O=C(F)C1(F)C(F)(F)C(F)(F)C(F)(F)C(F)(F)C1(F)F`, the result was inactive.

Take `O=C(O)C(F)(F)C(F)(F)C(F)(F)C(F)(F)C(F)(F)C(F)(F)C(F)F`: the result was inactive.
